# PubChem BioAssay (NCI)
# The panel holds about 83,000 compounds, 20% with a hit somewhere; the sample as a whole holds those more often.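 96-well plates, one dose, 48 hours. Percent growth reported; active if below 10.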 Values without a mark were called inactive. Calls of active or inactive are those of the source.
# Legend:
# Experiment in all cases: NCI-60 one-dose screen, 48 h (100 = growth as untreated, 0 = no growth, -100 = all killed)
# Conditions in all cases: 10 µM unless noted
# [1] = system: SR leukemia
# [2] = system: RPMI-8226 leukemia
# [3] = system: OVCAR-8 ovarian
# [4] = system: OVCAR-5 ovarian
# [5] = system: OVCAR-4 ovarian
# [6] = system: SK-OV-3 ovarian
# [7] = system: IGROV1 ovarian
# [8] = system: HS 578T breast
# [9] = system: NCI/ADR-RES ovarian
# [10] = system: T-47D breast
# [11] = system: BT-549 breast
# [12] = system: MDA-MB-435 melanoma
# [13] = system: SW-620 colon
# [14] = system: MCF7 breast
# [15] = system: HCT-116 colon
# [16] = system: HCC-2998 colon
# [17] = system: KM12 colon
Compound,growth [1],growth [2],growth [3],growth [4],growth [5],growth [6],growth [7],growth [8],growth [9],growth [10],growth [11],growth [12],growth [13],growth [14],growth [15],growth [16],growth [17]
Nc1ccc(Nc2ncnc3sc4c(c23)CCN(Cc2ccccc2)C4)cc1,82.9%,94.3%,99.3%,107%,96.8%,113%,101%,98.2%,101%,102%,101%,102%,99.7%,84.5%,96.9%,105%,104%
CCOC(=O)c1cccnc1Nc1ccc(NC(=O)Nc2ccc(Cl)c(C(F)(F)F)c2)cc1,54%,16%,39.3%,85.7%,42.8%,70.1%,29.9%,84.5%,35.3%,-1.09% (active),60.9%,53.1%,37.1%,17.8%,16.4%,50.4%,17.5%
Clc1ccc2c(N/N=C/c3c[nH]c4ccccc34)ccnc2c1,2.13% (active),-25% (active),-68% (active),-83.9% (active),-61.2% (active),-85.6% (active),-87.2% (active),-47% (active),-71.8% (active),-54.5% (active),-89.1% (active),-92.9% (active),-74.8% (active),-72% (active),-91.9% (active),-92.3% (active),-77.2% (active)
CC(C)(C)c1cc(NC(=O)Nc2ccc(-c3cn4c5c(sc4n3)CCc3c[nH]cc3-5)cc2)no1,2.1% (active),-18.6% (active),32.7%,47.7%,49%,33.7%,38%,-10.4% (active),29%,18.5%,18.7%,26%,17.8%,-6.97% (active),23.2%,24%,6.68% (active)
CN1CCN(CCCCCC(=O)Nc2nc(-c3cccc(NS(=O)(=O)c4cccc5c(N(C)C)cccc45)c3)cs2)CC1,-4.68% (active),34.9%,87.8%,91.6%,89.6%,105%,87.8%,73.1%,94.1%,72.3%,90.7%,52.1%,92.8%,14.8%,51.6%,83.7%,79.6%
COc1ccc(N2CCN(C3=C(Cl)C(=O)c4ncccc4C3=O)CC2)cc1,0.311% (active),23.2%,74.8%,112%,48.2%,81%,80.7%,70.2%,86.6%,-53.3% (active),111%,-59.9% (active),-4.75% (active),-27.6% (active),-59.7% (active),107%,95.7%
Cc1cc(=O)[nH]c(O)c1C#N,99.3%,-72% (active),102%,97.2%,98.3%,106%,103%,116%,106%,105%,113%,105%,96.6%,99.9%,104%,114%,102%
CCCCc1nc2c(N)nc3ccccc3c2n1Cc1cccc(CN)c1,2.23% (active),42.5%,63.9%,109%,53.6%,91.2%,62.8%,67.2%,93.5%,74%,28.1%,4.8% (active),52.6%,24.8%,23%,59.7%,49.9%
CN1CCN(CCNc2nc(-c3cccc(NS(=O)(=O)c4cccc5c(N(C)C)cccc45)c3)cs2)CC1,23.4%,35.8%,75.9%,90.3%,71.5%,91.6%,78.5%,87.9%,86.9%,39.6%,58.6%,66%,70.5%,11.1%,32.2%,49.5%,77.3%
O=C1[C@@H]2Cc3c([nH]c4ccccc34)[C@@H](c3ccc(Cl)cc3)N2C(=O)CN1C1CCN(Cc2c(F)cccc2F)CC1,-4.42% (active),12.5%,43.7%,59.4%,44.8%,68.5%,25.6%,53.8%,42.5%,56.8%,46.3%,46.9%,48.6%,15.3%,17.8%,6.16% (active),35.1%
Cc1ccc(-c2nc(SCC(=O)c3ccccc3)nc(Nc3ccc(S(N)(=O)=O)cc3)c2C#N)cc1,56.9%,65.4%,34.6%,97.3%,24.3%,107%,86.3%,-0.186% (active),81.7%,83.9%,73.8%,47%,83.8%,65.1%,35.9%,106%,72.8%
O=C(CCCCCCN1CC(=O)N2[C@@H](c3ccc(Cl)s3)c3[nH]c4ccccc4c3C[C@H]2C1=O)NO,14.7%,17%,38.5%,39.3%,64.6%,78.7%,-20.6% (active),65.5%,98.5%,27.5%,85.7%,23.9%,33.2%,14.7%,13%,37.6%,71.9%
N#Cc1cccc(-c2cc(-c3ccc4c(c3)OCCO4)[nH]n2)c1,12.4%,18.3%,35.3%,71.8%,79.2%,54.3%,36.5%,40.1%,20%,36.4%,49.3%,-24.6% (active),27.5%,12.2%,23.1%,47.3%,36.4%
CN(C)CCNc1ccc2ncc(C#Cc3cncc(C(=O)Nc4ccc(CN5CCN(C)CC5)c(C(F)(F)F)c4)c3)n2n1,0.232% (active),-11.2% (active),1.03% (active),11.4%,-10.1% (active),45.1%,0.103% (active),-16.1% (active),76%,78.7%,-8.5% (active),40.5%,-6.29% (active),-51.9% (active),5.01% (active),-25.9% (active),-8.42% (active)
